# Test results taken from PubChem BioAssay AID1671189 (National Center for Advancing Translational Sciences (NCATS), 2021).
# Among all 1,100 compounds or so, about 70 (6%) were called active. Inconclusive results (about 22%) are left out. Many of the other results were omitted from the sample, so actives are more common in it than they were. A number with no mark means an inactive call. Calls follow the shape of the dose curve; as a rule, active = well fitted curve in the direction sought with a large enough effect; inconclusive = small, poorly fitted or top-dose-only effect, or another doubt; inactive = no such curve, though single readings can be large or run the other way.
# Target: Polyunsaturated fatty acid lipoxygenase ALOX12 (Homo sapiens) (UniProt P18054)
# Sequence (P18054 whole entry, looked up): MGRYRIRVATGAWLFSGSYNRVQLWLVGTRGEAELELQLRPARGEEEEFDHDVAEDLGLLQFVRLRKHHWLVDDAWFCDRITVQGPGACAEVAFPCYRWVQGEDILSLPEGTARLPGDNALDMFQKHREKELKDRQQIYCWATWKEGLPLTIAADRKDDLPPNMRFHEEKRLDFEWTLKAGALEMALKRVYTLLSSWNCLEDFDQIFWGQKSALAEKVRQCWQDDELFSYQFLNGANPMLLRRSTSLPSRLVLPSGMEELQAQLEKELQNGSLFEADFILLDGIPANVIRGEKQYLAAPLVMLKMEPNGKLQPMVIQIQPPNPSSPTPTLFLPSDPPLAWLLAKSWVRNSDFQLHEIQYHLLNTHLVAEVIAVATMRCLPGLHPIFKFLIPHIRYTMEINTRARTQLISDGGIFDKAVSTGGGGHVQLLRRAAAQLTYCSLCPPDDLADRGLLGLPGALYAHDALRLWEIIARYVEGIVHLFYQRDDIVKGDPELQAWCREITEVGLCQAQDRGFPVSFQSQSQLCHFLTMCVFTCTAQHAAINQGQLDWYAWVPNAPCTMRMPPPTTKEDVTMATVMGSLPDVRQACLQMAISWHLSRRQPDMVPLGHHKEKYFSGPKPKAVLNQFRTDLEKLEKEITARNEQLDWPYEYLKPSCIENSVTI
# Assay: Confirmatory qHTS assay for inhibitors of human arachidonate 12S-lipoxygenase (ALOX12): Round 2
# Conditions: purified human 12-LOX, xylenol orange absorbance; series mostly up to 125 µM; activity change, negative = inhibition: at the top concentration
# Summary of the method: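 Activity was measured as hydroperoxide formation via ferrous/xylenol orange, taking the 573 nm to 405 nm absorbance ratio. Reaction: 40 uM arachidonic acid, 30 min at room temperature, after 15 min compound preincubation with 150 nM enzyme, pH 7.0 Hepes buffer.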
# % is scaled to controls: 0 for no effect and ±100 for the full control effect; potency is read from the fitted curve at half-maximal effect.
SMILES,"activity change, negative = inhibition",Potency
CCC(=O)NC(c1cc(Cl)c2cccnc2c1O)C(C)C (configuration not stated),,10.9 µM (active)
CN1CC(=O)N(C2CNC2)Cc2c(NC3CC3)ncnc21,5.35%,
CN1CC(=O)N(C2CCNCC2)Cc2c(NC3CCCCC3)ncnc21,-13%,
CC(=O)NCCC(=O)N1Cc2ccccc2CC2(CCCN2CC2CCNCC2)C1 (configuration not stated),-18%,
O=c1n(-c2cccc(Cl)c2)nc2n1CCN([S+](=O)([O-])c1cccs1)C2,-15.3%,
COc1ccc(CN2Cc3[nH]cnc3C[C@H]2c2nc(-c3ccncc3)no2)cc1,30.2%,
Cn1nc(C2CCCNC2)c2c(C(=O)NCC(F)(F)F)cc(C3CC3)nc21 (configuration not stated),-21.6%,
Cn1nc(C2CCNC2)c2c(C(=O)NCc3ccncc3)cc(C3CC3)nc21 (configuration not stated),-24.7%,
CCc1nc2c(c(-c3ccc(OC)cc3)n1)CCN(Cc1ccc(OC)cc1)CC2,-27.7%,
CN1CCC2(Cc3ccccc3CN(C(=O)Cc3cccc(Cl)c3)C2)C1 (configuration not stated),-13.9%,
O=C(c1ccc(Cl)cc1)N1CC2(CCN(Cc3ccc(Cl)cc3)C2)Cc2ccccc21 (configuration not stated),,1.56 µM (active)
COc1ccc(OC2CN(Cc3cccc4ccccc34)C2)cc1,-3.44%,
CCC(=O)NC(c1ccco1)c1cc(Cl)c2cccnc2c1O (configuration not stated),,2.17 µM (active)
OCC1CN(c2ncccn2)CC12CCN(Cc1cccc3[nH]ccc13)CC2 (configuration not stated),-5.1% [at 64.5 µM],
O=C(c1ccccc1)N1CCn2c(nnc2C2CCNCC2)C1,-13.7%,
O=C(C1CCCC1)N1Cc2ccccc2CC2(CCN(Cc3ccncc3)C2)C1 (configuration not stated),-11.8%,
CNC(=O)[C@@H](C1CCCCC1)N1CCC[C@H]1C(=O)N1CCC1,,15.8 µM (active)
O=C1NC2(Cc3ccccc31)CN(C(=O)c1ccc3c(c1)OCO3)C2,-19.5%,
COc1ccc(CNc2ncnc3c2CN(C2CCCNC2)C(=O)CN3C)cc1 (configuration not stated),-15.2%,
Cc1n[nH]c(C)c1CN1CCC2(CC1)CCN(C1CCOCC1)CC2CO (configuration not stated),6.52% [at 64.5 µM],
CN1CC(=O)N(C2CCCNC2)Cc2c(NC3CCCCCC3)ncnc21 (configuration not stated),-16.7%,
Cc1cc(C)cc(CN2CCC3(Cc4ccccc4CNC3=O)C2)c1 (configuration not stated),-13.7%,

SMILES,"activity change, negative = inhibition",Potency
CC(=O)N1CCC2(CC1)CN(C(=O)Cc1csc(N)n1)Cc1ccccc1O2,0.398%,
CN1CC(=O)N(C2CCCNCC2)Cc2c(NCc3cccs3)ncnc21 (configuration not stated),-21.3%,
CNc1nnc(-c2cccc3ccccc23)s1,1.24% [at 64.5 µM],
CC[C@@](N)(C(=O)O)c1ccc(C(=O)O)cc1,8.94%,
CN1CC(=O)N(C2CCCNCC2)Cc2c1ncnc2N1CCCC(O)C1 (configuration not stated),-10.7%,
COc1ccc(N2CC3CCC(C2)N3C(C)=O)cc1,-16.6%,
O=C1NCc2ccccc2CC12CCCN2Cc1ccsc1 (configuration not stated),-13.5%,
CCOCCCNc1ncnc2c1CN(C1CCNCC1)C(=O)CN2C,-15.7%,
COc1ccc(-c2cc(-c3cccc(CO)c3)cn3cncc23)cc1,,28.2 µM (active)
Cc1ccc(CCN2CCCCC23Cc2ccccc2CN(C(=O)CCCC(=O)O)C3)cc1 (configuration not stated),-13.9%,
CCOC(=O)c1c(NC(=O)CSc2nnnn2-c2ccc(OC)cc2)sc(C)c1C,-14.4% [at 64.5 µM],
C=CCNc1oc(-c2cccc3ccccc23)nc1C#N,1.51% [at 64.5 µM],
O=C(c1cc(C2CC2)nc2c1c(C1CCCN1)nn2-c1ccccc1)N1CCC(F)CC1 (configuration not stated),-14.7%,
COc1ccc(CNc2ncnc3c2CN(C2CCCNCC2)C(=O)CN3C)cc1 (configuration not stated),-4.88%,
CN1C(=O)[C@@H]2C[C@@H](CN2C2CCCC2)Oc2ccccc21,14.6%,
O=C(O)CCC(=O)N1Cc2ccccc2CC2(CCCN2Cc2cccnc2)C1 (configuration not stated),-6.82%,
CC(C)C(=O)N1Cc2ccccc2CC2(CCCCN2CC2CCNC2)C1 (configuration not stated),-15.4%,
O=C(NCc1ccncc1)c1cc(C2CC2)nc2c1c(C1CCCN1)nn2-c1ccccc1 (configuration not stated),-24.4%,
COc1cccc(N2C(=O)NC(=NC3CCCCC3)C23CCCN(C(=O)c2ccccc2)C3)c1 (configuration not stated),-11.8%,
Cc1ccc(CN2CCC3(Cc4ccccc4CNC3=O)C2)cc1C (configuration not stated),-25.3%,
N#Cc1cc2nc(O)c(O)nc2cc1[N+](=O)[O-],-5.48%,
COC(=O)[C@H](c1ccccc1Cl)N1CCc2sccc2C1,-3.69%,

SMILES,"activity change, negative = inhibition",Potency
COc1cccc(N2C(=O)NC(=NC3CCCCC3)C23CCCN([S+](=O)([O-])c2cccs2)C3)c1 (configuration not stated),-25.9%,
NCc1ccc(-c2cccc(O)c2)cc1,-27.6%,
CCCCc1ncc(-c2nccn2C2CCNC2)[nH]1 (configuration not stated),21.1% [at 64.5 µM],
CCOCCCNc1ncnc2c1CN(C1CCCNCC1)C(=O)CN2C (configuration not stated),-3.49%,
Cn1ccnc1C(O)c1cc2n(n1)CCN(S(=O)(=O)C1CC1)C2 (configuration not stated),1.79% [at 64.5 µM],
CC(=O)NCc1cc(Cl)c2cccnc2c1O,,1.93 µM (active)
CCn1cc(-c2ccc(C)cc2)cc1C(=O)N1CCN(c2ccccn2)CC1,-19.2% [at 64.5 µM],
CC(=O)N1CC2(CCCN(CC3CCCCC3)C2)Cc2ccccc21 (configuration not stated),-4.35%,
O=C(O)CCCC(=O)N1Cc2ccccc2CC2(CCCN2Cc2ccccc2)C1 (configuration not stated),-17.9%,
Clc1ccc(NCCN2CCCC2)cc1,,90.2 µM (active)
CCOC(=O)N1CCC(NC)CC1,6.82%,
CN1CC(=O)N(C2CCNCC2)Cc2c1ncnc2N1CCc2ccccc2C1,-19%,
CN1CC(=O)N(C2CCNCC2)Cc2c(NCCc3cccc(F)c3)ncnc21,-18.2%,
O=C(N1CCOCC1)N1CCCC1c1nnc2n1CCNC2 (configuration not stated),-9.23%,
O=C1NCc2ccccc2CC12CCN(Cc1ccc(Cl)cc1)CC2,-21.7%,
C=CCn1cc(CN(Cc2ccco2)Cc2cccs2)c(C)n1,,10 µM (active)
O=C(C1CCCC1)N1CC2(CCN(Cc3ccc(Cl)cc3)C2)Cc2ccccc21 (configuration not stated),,6.22 µM (active)
COc1ccc(-c2nc(C3CC3)nc3c2CN([S+](=O)([O-])c2ccccc2)CC3)cc1,-25.8%,
Cc1cc(C)c(CN2CCC3(Cc4ccccc4CNC3=O)C2)c(C)c1 (configuration not stated),,0.879 µM (active)
CCCC(=O)N1Cc2ccccc2CC2(CCN(Cc3ccccc3)CC2)C1,-3.28%,
COc1cccc([S+](=O)([O-])N2CC(Oc3ccc(F)c(F)c3)C2)c1,-5.6%,
OCC1CN(Cc2ccc(Cl)cc2)CC12CCNCC2 (configuration not stated),-4.83% [at 64.5 µM],

SMILES,"activity change, negative = inhibition",Potency
NCc1cccc(-c2cc(C(F)(F)F)ccc2Cl)c1,-40.7%,
COc1ccc(C(=O)N2CC(Oc3ccc4c(c3)OCO4)C2)cc1,-21.1%,
O=C1NCc2ccccc2CC12CCN(Cc1ccc(F)c(Cl)c1)CC2,-23.5%,
C#CCN(C)C(=O)[C@@H]1CCCN1[C@H](CC(C)C)C(=O)NC,-7.98% [at 64.5 µM],
Cc1ccc(NC(=O)N2Cc3[nH]cnc3C[C@H]2c2nc(-c3ccc4ccccc4c3)no2)cc1,3.35% [at 64.5 µM],
CCOC(=O)N1CCC(N2CCCC(CCC(=O)Nc3ccc(OC)c(Cl)c3)C2)CC1 (configuration not stated),,12.6 µM (active)
CCCC(=O)N1Cc2ccccc2CC2(CCN(Cc3ccc(O)cc3)C2)C1 (configuration not stated),-12.5%,
CC(=O)NC1CC2(CCN(C(=O)Cc3c(C)noc3C)CC2)Oc2ccccc21 (configuration not stated),-16.9%,
COc1ccc(N=C2S[C@H]3[C@H]([C@@H](O)[C@H](O)C[C@@H]3C(N)=O)N2CC2CCCCC2)cc1,-10.7% [at 64.5 µM],
N#Cc1ccc(CN2CCn3c(nn(-c4cccc(Cl)c4)c3=O)C2)cc1,-26.4%,
O=C(O)CCC(=O)N1Cc2ccccc2CC2(CCCN2CC2CCNC2)C1 (configuration not stated),-22.5%,
O=C1NCc2ccccc2CC12CCN(Cc1ccc(Oc3ccccc3)cc1)C2 (configuration not stated),,55.5 µM (active)
O=C(NCC(F)(F)F)c1cc(C2CC2)nc2c1c(C1CCCN1)nn2-c1ccccc1 (configuration not stated),-27.3%,
CN1CC(=O)N(C2CCCNCC2)Cc2c1ncnc2N1CCC(N2CCCCC2)CC1 (configuration not stated),-3%,
COc1cccc(CNc2ccc([S+](=O)([O-])Nc3cc4ccccc4s3)cc2)c1O,,19.3 µM (active)
O=C(c1ccc(Cl)cc1)N1CC2(CCCN(Cc3ccc(Cl)cc3)C2)Cc2ccccc21 (configuration not stated),,4.94 µM (active)
COc1ccc(CN2CCCC23Cc2ccccc2CNC3=O)c(O)c1 (configuration not stated),-17.5%,
CCOc1cccc(CN2CCC3(Cc4ccccc4CNC3=O)C2)c1 (configuration not stated),-12.7%,
O=C(N1CCCC1)N1CCN(c2ccc(Cl)nn2)C(=O)C1,-25.5%,
O=C(Nc1ccc(Oc2ccccc2)cc1)O[C@@H]1CO[C@H]2[C@@H]1OC[C@@H]2NS(=O)(=O)c1ccc(Cl)cc1,,5.01 µM (active)
O=[S+]([O-])(Nc1ccc(N2CCNCC2)cc1)c1ccc(NCc2ccc(Cl)cc2O)cc1,,21.7 µM (active)
Cc1ccc(-c2cc(-c3ccc(C)o3)nc(N)c2C#N)cc1,,3.06 µM (active)

SMILES,"activity change, negative = inhibition",Potency
O=C1NCc2ccccc2CC12CCN(Cc1ccc(Cl)o1)C2 (configuration not stated),-14.1%,
O=C1c2ccccc2CN1C1CCN(Cc2ccsc2)CC1,-18.5%,
CCC(CC)Nc1ncnc2c1CN(C1CCCNCC1)C(=O)CN2C (configuration not stated),-2.09%,
CCC(C)Cn1c(/C=C/c2ccccc2)nc2ccccc21 (configuration not stated),-20.9%,
CC(=O)N1Cc2ccccc2OC2(CCN([S+](C)(=O)[O-])CC2)C1,-1.67%,
COc1cccc(CNc2ncnc3c2CN(C2CCCNCC2)C(=O)CN3C)c1 (configuration not stated),-12.4%,
O=C(N1CCCC1)N1CCn2c(nnc2-c2cncc(Br)c2)C1,-10.2%,
NCc1ccccc1-c1ccc(O)cc1,-3.22%,
N#Cc1ccc(CN2CCC3(CN[S+](=O)([O-])c4cnccc4O3)C2)cc1 (configuration not stated),-2.99%,
CNC(C)c1ccc(Oc2ccccc2)cc1 (configuration not stated),-25.5%,
COc1ccccc1C(=O)N1CCn2c(nnc2C2CCNCC2)C1,-23.8%,
O=C1NCc2ccccc2CC12CCN(Cc1cccc(Br)c1)C2 (configuration not stated),-17.3%,
O=C(N1CCCCC1)N1CCCC(c2nnc3n2CCNC3)C1 (configuration not stated),-7.37%,
Cc1cc(C(=O)NCc2ccc(F)cc2)c2c(C3CCNC3)noc2n1 (configuration not stated),-2.62%,
CN(C)CCCC(=O)N1Cc2ccccc2CC2(CCCCN2CC2CCNCC2)C1 (configuration not stated),-14.8%,
O=C(C1CCCC1)N1Cc2ccccc2CC2(CCN(Cc3cccnc3)C2)C1 (configuration not stated),-28.9%,
CC(C)Nc1oc(-c2cccc3ccccc23)nc1C#N,11.9% [at 64.5 µM],
Cc1ccc(CN2CCc3oc(C)c(C(=O)N4CCSCC4)c3C2)cc1,-4.93% [at 64.5 µM],
Cc1ccc(CN2CCC3(CC2)Cc2ccccc2CNC3=O)cc1C,-18.2%,
